Source: PubChem
The list is not random: actives were taken first. Their share in the collection is about 3.9%.
Rtt109 HAT inh: inhibitors of Candida albicans Rtt109/Vps75 histone acetyltransferase | purified Rtt109/Vps75, ThioGlo CoA-SH fluorescence, 4 h | inhibition, % at 34.9 µM | AID 540336 | actives 0.16% (n = 330,000) | Q5AAJ8;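 active = inhibition of at least 50% in every replicate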
Target sequence (Q5AAJ8 whole entry, looked up): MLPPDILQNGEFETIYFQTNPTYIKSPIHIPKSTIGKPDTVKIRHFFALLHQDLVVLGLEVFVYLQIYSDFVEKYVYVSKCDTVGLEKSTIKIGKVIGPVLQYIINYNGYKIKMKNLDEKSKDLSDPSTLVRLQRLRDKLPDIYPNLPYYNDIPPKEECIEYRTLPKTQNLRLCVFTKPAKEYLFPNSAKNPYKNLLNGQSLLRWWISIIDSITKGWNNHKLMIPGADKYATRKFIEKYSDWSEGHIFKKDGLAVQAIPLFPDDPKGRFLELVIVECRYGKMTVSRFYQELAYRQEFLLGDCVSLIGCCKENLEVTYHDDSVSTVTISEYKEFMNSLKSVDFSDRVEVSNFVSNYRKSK
TPT1 inh: inhibitors of Candida albicans tRNA 2'-phosphotransferase TPT1. recombinant caTPT1, FP RNA substrate dephosphorylation. inhibition, % at 5 µM. actives 0.81% (n = 300,000);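 active = inhibition above the mean of all tested compounds plus 3 SD, set per screening campaign, cut at about 24% in these data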;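 also: plate controls were DMSO alone for no effect and ferristatin control at 100 nM for full effect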
PHOSPHO1 inh: inhibitors of human PHOSPHO1 phosphatase; Q8TCT1; recombinant PHOSPHO1, absorbance phosphatase assay; inhibition, % at 13.3 µM; actives 1.1% (n = 290,000); in the data active = inhibition above about 60%
Target sequence (Q8TCT1 whole entry, looked up): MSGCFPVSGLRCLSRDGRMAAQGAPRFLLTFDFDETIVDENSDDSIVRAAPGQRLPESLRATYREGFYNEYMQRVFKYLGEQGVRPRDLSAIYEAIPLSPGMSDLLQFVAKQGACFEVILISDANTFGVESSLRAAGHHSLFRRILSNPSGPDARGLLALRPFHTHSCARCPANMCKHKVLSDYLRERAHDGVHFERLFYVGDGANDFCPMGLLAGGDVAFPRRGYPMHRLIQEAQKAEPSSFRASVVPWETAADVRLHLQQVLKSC
WT yeast gro inh: growth inhibition of WT yeast, mitochondrial fusion screen; mitochondrial fusion phenotypic screen, WT strain; inhibition, % at 10 µM; actives 2.1% (n = 190,000); AID 1362; in the data active = inhibition above about 58%; tested in S. cerevisiae
Platelet DG rel: platelet dense granule release activity; human platelet-rich plasma, SFLLRN dense granule ATP release, luminescence; inhibition, %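 (compounds screened at 7.5 µM in platelet-rich plasma)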; actives 0.22% (n = 300,000); AID 1663;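 active = mean replicate score, as percent of positive control, at or above 50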
SKKanGAS inh: inhibitors of SKKanGAS S. pyogenes growth in kanamycin (SK-promoter or general growth effect); AID 1662; BacTiter-Glo, 6 h; inhibition, % at 7.5 µM; actives 1.3% (n = 300,000);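 active = mean replicate score, as percent of positive control median, at least 50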;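 also: strain carries kanamycin resistance gene driven by streptokinase promoter and grows in 40 µg/ml kanamycin; loss of luminescence reflects streptokinase promoter inhibition or plain growth inhibition; 0% = median of DMSO wells and 100% = positive control at its reference dose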
An asterisk follows results filed as active; / = no result given.

SMILES | Rtt109 HAT inh | TPT1 inh | PHOSPHO1 inh | WT yeast gro inh | Platelet DG rel | SKKanGAS inh
CCCN(CC(=O)Nc1ccccc1C)C(=O)Cc1c(C)nc2ccccc2c1C | -7 | / | / | / | / | /
CCCc1cc(-c2n[nH]c(=S)n2C(C)c2ccccc2)cs1 (stereo not drawn) | 14 | 1 | 83* | 64* | -6 | 9
CC1CCCN(C(=O)COC(=O)Cn2cnc3ccccc32)C1 (stereo not drawn) | -6 | / | / | / | / | /
CC(O)[C@H]1CNC(=S)N1CCc1cccc(F)c1 (stereo partly drawn) | -4 | 4 | 26 | / | 0 | -4
CC(C)(C)c1ccc(C(=O)NC(=S)NNC(=O)COc2ccccc2)cc1 | 2 | -7 | -5 | / | 15 | 91*
CCc1cccc(N(C(=O)c2csnn2)C(C(=O)NC2CCCCC2)c2cccnc2)c1 (stereo not drawn) | 5 | -1 | 42 | / | 3 | 2
O=C(/C=C/c1ccccc1)c1cc(Br)ccc(=O)c1O | 4 | 17 | 38 | 4 | 10 | 98*
COC(=O)c1c(NC(=O)CN2CCC3(O)CCCCC3C2c2cc(OC)ccc2OC)sc(C)c1C (stereo not drawn) | 4 | -2 | -9 | 74* | 10 | 19
Cn1nnnc1SCC1=C(C(=O)O)N2C(=O)C(NC(=O)C3CC3c3ccccc3)C2SC1 (stereo not drawn) | 7 | 2 | 37 | 4 | -3 | 101*
S=C(Nc1ccc(Nc2ccccc2)cc1)Nc1ccccn1 | 5 | 2 | 13 | 81* | 12 | 66*
COc1ccc(CCNC(=O)CN2C(=O)COc3ccc(S(=O)(=O)N4CCCC4)cc32)c(OC)c1 | 19 | -2 | 31 | / | 3 | -4
COCCNC(=S)Nc1ccc2nsnc2c1 | 44 | 3 | -6 | 1 | -3 | 3
Cc1cccc(OCC(=O)Nc2ccccc2N2CCCCC2)c1C | -2 | -5 | / | / | -9 | 70*
C/C(=N\NC(=S)NCC(C)(C)C)c1cc(F)cc(F)c1O | 0 | -3 | 42 | / | -10 | 90*
CC(=NCc1ccncc1)C1=C(O)c2ccccc2C1=O | / | / | 64* | -1 | / | /
COc1ccc(NC(=O)c2ccc(OC(F)F)cc2)cc1Cl | -6 | 4 | 4 | 26 | 64* | 4
CCCCSc1nnc(-c2ccccc2)c2ccccc12 | -2 | -2 | -6 | 82* | -7 | 5
CCc1nc(N2CCC(C)CC2)c2oc3ccccc3c2n1 | 5 | -2 | 12 | 73* | -1 | 20
C=CCC1(CC=C)CCCN1C(=O)C1CCC(=O)N(CCc2ccc(OC)cc2)C1 (stereo not drawn) | 12 | 2 | 34 | / | 0 | 4
Cc1ccc2sc(NNC(=O)C3COc4ccccc4O3)nc2c1C (stereo not drawn) | 4 | 0 | -4 | 67* | / | /
COc1cccc(C2c3cc4c(cc3OC(N3CCOCC3)C2C)OCO4)c1O (stereo not drawn) | 5 | / | / | / | / | /
CC(=O)Nc1ccc(NS(=O)(=O)c2ccc(-c3cnc(C4CC4)o3)cc2)cc1 | 2 | -3 | 26 | / | 4 | -12
Cc1[nH]n(-c2ccccc2)c(=O)c1N=Nc1ccc2c(c1)OCO2 | 0 | 0 | -10 | -11 | -18 | -11
O=C1c2ccccc2C(=O)c2c1ccc(O)c2O | -5 | / | / | / | / | /
Cc1cccc(NC(=S)N/N=C(\c2ccccc2)C(C)C)c1 | 1 | 3 | -11 | 73* | -2 | 69*
SMILES | Rtt109 HAT inh | TPT1 inh | PHOSPHO1 inh | WT yeast gro inh | Platelet DG rel | SKKanGAS inh
CC1Cc2c([nH]c(=O)n(-c3ccccc3)c2=O)O1 (stereo not drawn) | -1 | / | / | / | / | /
CCn1c(CC(=O)Nc2cccc(Cl)c2Cl)nnc1SCCOc1ccc(OC)cc1 | -3 | 0 | 72* | 20 | -6 | -1
CCCCCCCc1ccc(-c2ccc(O)cc2)nc1 | 2 | -1 | -26 | 74* | 5 | 17
CC1c2ccccc2N(S(=O)(=O)c2ccccc2)C1C (stereo not drawn) | -2 | / | / | / | / | /
Cc1ccc(CSc2nnc(-c3ccccc3N)c(=O)[nH]2)cc1 | 4 | 3 | 102* | 63* | 2 | 3
Cc1cccc(NC(=O)c2nc[nH]c2C(=O)NC2CCN(C(=O)OC(C)(C)C)CC2)c1 | -5 | / | / | / | / | /
O=C1Nc2cc(C(=O)NCCCN3CCCC3)ccc2S/C1=C\c1ccccc1 | 73* | 1 | 32 | / | 23 | 7
N#CC1C(=O)NC(=O)CC12CCCCC2 (stereo not drawn) | -3 | / | / | / | / | /
O=C(N/N=C/c1cc(Br)ccc1O)c1ccncc1 | 0 | 12 | 24 | / | -18 | 104*
CC(C)c1nc(NCCO)c(C#N)c2c1CCCC2 | / | -5 | 2 | / | 5 | -4
Cc1ccccc1C(=O)NC(=S)NCCC1=CCCCC1 | -1 | -1 | -2 | 71* | -4 | 29
CCCCCCCNC(=O)CN1N=C(c2ccc(C)cc2)CCC1=O | -2 | 1 | 27 | / | 4 | -6
O=C(c1sc2cc(F)ccc2c1Cl)N1CCN(c2ccccc2)CC1 | 4 | -5 | 18 | 65* | 16 | -1
O=[N+]([O-])c1ccc(O)c(Nc2ncnc3ccc(Br)cc23)c1 | -1 | -5 | 51 | 4 | -5 | 51*
COc1cccc(-c2nc(=S)c3c(o2)CCCC3)c1 | 23 | 2 | 61* | 68* | -6 | -5
Cc1ccc(OCc2cc(C(=O)N3CCN(c4ccccc4)CC3)no2)cc1C | -4 | -4 | -20 | / | -11 | 8
CC[C@@H](C)[C@H](NC(=O)OC(C)(C)C)c1nnc(S(=O)(=O)Cc2cc(C)ccc2C)o1 | 133* | -4 | 0 | 66* | 1 | 52*
Nc1ccc2c(c1)C(=O)c1ccccc1-2 | -4 | -3 | / | / | 4 | -13
O=S(=O)(O)c1cccc2c(N=Nc3ccc(O)c4ncccc34)cccc12 | 3 | -21 | 14 | / | -1 | 9
O=C(CSc1nc(=O)[nH]c2c1CCCC2)Nc1ccc(F)cc1F | 0 | 1 | / | / | -7 | -3
CCc1sc(N(C(=O)Cc2ccccc2)c2ccc(F)cc2)nc1-c1ccccc1 | 0 | -6 | 16 | 11 | 10 | 55*
O=C1C=C(Nc2ccc(O)cc2)C(=O)c2ccccc21 | 1 | -4 | 8 | / | 74* | 29
O=C(N/N=C/c1c[nH]c2ccccc12)c1cc(-c2ccc3ccccc3c2)n[nH]1 | -3 | 3 | 1 | -5 | 4 | 95*
CCOc1ccc(/C=C2/Sc3ccc(C(=O)N4CCN(C(=O)c5ccco5)CC4)cc3N(C)C2=O)cc1OC | / | -5 | 20 | 19 | -2 | 67*
CC(/C=C1\SC(=S)N(C(C(=O)O)c2ccccc2)C1=O)=C\c1ccccc1 (stereo not drawn) | 66* | 4 | 44 | / | -7 | 61*
CCc1nnc(NC(=O)c2ccc(S(=O)(=O)N(CC(C)C)CC(C)C)cc2)o1 | -4 | 1 | 19 | 72* | / | /
COc1ccccc1CCC(=O)N(C)CC(=O)Nc1ccc(Cl)c(C(F)(F)F)c1 | 10 | 0 | 24 | / | 13 | 7
